Assay outcomes from PubChem BioAssay.
E-sel TNF inh = TNF alpha driven E-selectin expression inhibition. HUVEC TNFa-induced E-selectin immunofluorescence, high content. 0.71% of 120,000 active. AID 1246. inhibition, % at 2 µM;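 active = inhibition above the batch mean plus 3 SD, and confirmed as a hit on visual image review, cut at about 43% in these data; inconclusive = passes the inhibition cutoff but fails visual image review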;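 note: 0% = TNF-stimulated DMSO wells and 100% = unstimulated control wells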
VCAM1 TNFa inh = reduces TNF alpha induced VCAM1 expression in HUVEC; inhibition, % at 2 µM; 0.48% of 95,000 active; HUVEC TNFa-induced VCAM-1 immunofluorescence, high-content imaging;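 active = inhibition above the batch mean plus 3 SD, with images confirmed as a hit by eye, cut at about 37% in these data; inconclusive = inhibition above that limit but hit not confirmed in images; inactive = inhibition not above that limit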;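 note: 0% = TNF-stimulated DMSO wells and 100% = unstimulated control wells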
F-actin modifier = cytoskeleton assembly modification. HUVEC TNFa F-actin phalloidin imaging, high content. inhibition, % at 2 µM. 0.18% of 91,000 active;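 active = inhibition above the batch mean plus 3 SD and confirmed as a hit by visual image inspection, cut at about 30% in these data, passing the limit was not always enough; inconclusive = above the inhibition threshold but rejected on visual inspection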
TNFa cytotox = HUVEC cytotoxicity counter-screen, TNF alpha stimulated. HUVEC TNFalpha-stimulated, Hoechst cell count, imaging. cell count reduction, % at 2 µM. 0.17% of 93,000 active;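 active = cell count reduction exceeding the screen mean by over 5 SD, scaled to untreated wells per plate, cut at about 78% in these data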;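 note: cells counted after 24 h of TNF alpha exposure following the 1 h pretreatment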
* = called active by the depositor; ? = inconclusive; nt = not tested or not shown. The list is not random: actives were taken first. Their share in the collection is about 1%.

SMILES	E-sel TNF inh	VCAM1 TNFa inh	F-actin modifier	TNFa cytotox
CC(C)(C)NC(=O)NC(=O)COC(=O)c1cccc(NS(=O)(=O)c2ccc(F)c(F)c2)c1	-20.1	nt	nt	nt
CC(C)(C)OC(=O)NCC(=O)N1CCC(C(=O)O)CC1	69.3*	10.7	17.7	-20.8
CCOC(=O)CCS(=O)(=O)c1nc(-c2ccccc2)cc(C(F)(F)F)n1	48.1	38.3	-16.6	15.2
COc1ccccc1C1/C(=C(/O)c2ccc(C)cc2)C(=O)C(=O)N1CCN1CCOCC1 (configuration not stated)	69.5*	nt	nt	nt
Cc1cccc(N2C(=O)C3C4CC(C(Br)C4Br)C3C2=O)n1 (configuration not stated)	1.3	0.2	20.8	-22.2
O=C(c1ccc([N+](=O)[O-])s1)N1CCN(c2cccc(Cl)c2)CC1	9.0	nt	nt	nt
COC(=O)C1=C(C)OC(N)=C(C#N)C1c1ccco1 (configuration not stated)	-7.9	19.3	-0.8	-0.4
COc1ccc2[nH]c(=O)c(CN(C)C(=O)c3ccncc3)cc2c1	nt	9.7	22.0	-18.7
COc1ccc(N(C)C(=O)CCC(=O)Nc2ccc3nc(N4CCOCC4)cc(C)c3c2)c(OC)c1	nt	8.2	13.6	-34.8
C/C=C/Cn1c(N2CCCCCC2)nc2c1c(=O)[nH]c(=O)n2C	74.1*	-9.2	13.3	3.4
CC1CC2(NC(=O)NC2=O)C(C)CN1C (configuration not stated)	-1.3	14.0	-3.3	nt
Cc1ccc2c(c1)c(C)c(C)n2CC(O)Cn1nnc2ccccc21 (configuration not stated)	nt	-10.9	-0.7	-21.7
Cc1nc(NC(=O)c2oc3ccccc3c2C)sc1C(=O)N(C)C	96.0*	-3.7	-12.1	0.0
CCCn1cnc2c(sc3nc4c(cc32)CSC(C)(C)C4)c1=O	-4.7	19.5	-12.9	85.9*
Cc1ccc(C(CC(=O)O)C2CCOC(C)(C)C2)cc1 (configuration not stated)	11.6	9.0	nt	-23.7
Cn1cc([N+](=O)[O-])c(C(=O)Nc2nc(-c3ccc(Cl)cc3)cs2)n1	97.8*	30.2	9.8	29.4
CC(Oc1ccc(Cl)cc1Cl)c1nc(-c2ccc(NC(=O)c3ccncc3)cc2)no1 (configuration not stated)	-29.0	-10.7	-28.7	5.7
COc1ccc2occ(C(=O)c3coc4ccc(O)c(CN(C)C)c34)c2c1	nt	17.8	9.1	-14.9
CCOc1ccc(S(=O)(=O)Nc2ccccn2)c2ccccc12	-5.3	5.5	4.5	-25.5
CC(C)c1c(O)cc(-c2ccncc2)n(-c2ccc(Cl)cc2)c1=O	68.5*	nt	nt	nt
CCC(C)NS(=O)(=O)c1ccc(OCC(=O)NCc2ccco2)cc1 (configuration not stated)	14.1	0.9	-8.0	-0.9
O=C(CN1CCN(Cc2ccccc2Cl)C1=O)NCc1ccco1	63.5*	4.2	11.1	-22.7
CCN(CC(=O)NCc1ccccn1)S(=O)(=O)c1ccc(Cl)cc1	-1.9	16.6	6.4	78.6*
CCOc1cc2[nH]c(=O)n(CCCN3CCCC3=O)c(=O)c2cc1OCC	45.8*	15.3	7.6	-10.7
Cc1ccc(NC(=O)CN(C)C(=O)/C=C/c2cccc(F)c2)cc1	-16.6	nt	nt	nt
SMILES	E-sel TNF inh	VCAM1 TNFa inh	F-actin modifier	TNFa cytotox
O=C(Nc1nc(-c2ccc(Cl)cc2)cs1)c1cccnc1	1.1	-3.1	-15.5	-4.8
CCC(=O)N1CCc2cc(S(=O)(=O)NCCC(=O)NC3CCCc4ccccc43)ccc21 (configuration not stated)	-9.9	-10.9	-9.2	6.5
COc1ccc(Cn2nnnc2C(c2cccs2)N2CCCCCC2)cc1 (configuration not stated)	-26.5	-1.4	-9.4	23.9
Cc1cccc(NC(=O)CCSc2nc(C)cc(C)n2)c1	75.8*	-0.4	-26.2	4.9
O=C(N/N=C1/CCS(=O)(=O)c2ccc(F)cc21)c1ccccn1	81.3*	nt	nt	nt
COc1cc(C2C(C#N)=C(C)NC3=C2C(=O)c2ccccc23)cc(OC)c1OC (configuration not stated)	nt	89.1*	-10.2	63.0
CCOC(=O)CSc1nc(N)cc(=O)[nH]1	76.6*	-10.5	25.4	-8.3
O=C(Cc1ccc(-c2ccccc2)cc1)NC1CCCC1	13.3	nt	nt	nt
COc1ccccc1NC(=O)CSc1nnc2ccc(-c3cccnc3)nn12	82.0*	nt	nt	nt
CCOC(=O)c1c(C)c(C(=O)Nc2ccc3c(c2)OCCO3)c(C)n1C	95.6*	nt	nt	nt
CCOC(=O)CS(=O)(=O)c1nc(-c2ccccc2)cc(C(F)(F)F)n1	67.1*	48.5	-1.8	6.2
Cc1noc(C)c1S(=O)(=O)N1CCC(C(=O)N2CCN(Cc3ccc4c(c3)OCO4)CC2)CC1	73.5*	nt	nt	nt
CCNc1cccc2c1C(=O)N(C)C2=O	11.7	nt	nt	nt
Cc1cc(N2CCCCC2)nc(NCc2ccccc2)n1	72.3*	9.4	-2.5	-9.7
CCOC(=O)C1CCCN(c2ncnc3c2cnn3-c2ccc(OC)cc2)C1 (configuration not stated)	nt	-19.1	-19.1	-38.9
CCOC(=O)c1oc2ccccc2c1NC(=O)Cc1cccs1	nt	83.0*	-45.3	74.8
O=C(Cc1ccc(-n2cccc2)cc1)NC1CCCCCC1	-18.3	40.7*	-9.4	-9.9
C=CCc1cccc(/C=N/NC(=O)CNc2ccccc2)c1O	-5.6	10.2	-4.9	-2.0
O=C1c2ccccc2C(Nc2ccc(S(=O)(=O)N3CCCCCC3)cc2)N1Cc1ccco1 (configuration not stated)	65.7*	3.9	-2.2	-8.3
CN(C)c1ccc(NC(=O)COC(=O)Cn2nnc3ccccc32)cc1	88.9*	nt	nt	nt
C=CS(=O)(=O)c1ccc(Oc2ccc(S(=O)(=O)C=C)cc2)cc1	99.9*	nt	nt	nt
CCCCOc1ccc(-c2nnn(C(C)C(=O)OCC)n2)cc1 (configuration not stated)	65.8*	13.7	-97.7	-9.3
Cc1cccc(OCC(=O)Nc2cc(C)ccc2O)c1	-16.2	57.7*	-8.9	-4.2
CC1Cc2cc(/C(O)=C3/C(=O)C(=O)N(CCCn4ccnc4)C3c3ccncc3)ccc2O1 (configuration not stated)	58.3*	5.7	-27.1	-10.9
CCOC1=NC(C(=O)O)c2ccccc2/C(=C(/C)Cl)N1 (configuration not stated)	nt	92.4*	-12.4	54.3
SMILES	E-sel TNF inh	VCAM1 TNFa inh	F-actin modifier	TNFa cytotox
O=C(CSc1nnc(CNc2ccc(F)cc2)n1Cc1ccco1)N1CCCC1	-6.5	nt	nt	nt
CCCCCc1ccc(-c2ccc(=O)[nH]n2)cc1	28.7	78.8*	-46.6	18.5
COc1ccc(-c2cc(C(F)(F)F)nc(SCC(=O)NCc3cnn(C)c3C)n2)cc1OC	-9.4	nt	nt	nt
CCOc1ccc2[nH]c(C)c(CN3CCCCC3)c(=O)c2c1	nt	11.3	-1.9	9.3
Cn1nc(C(=O)Nc2ccc(S(=O)(=O)N3CCCCC3)cc2)c2ccccc2c1=O	-6.9	nt	nt	nt
O=C(NCCCn1ccnc1)c1ccncc1	-25.2	9.9	-12.2	-24.5
CC(=O)Cn1c(N2CCC(Cc3ccccc3)CC2)nc2c1c(=O)[nH]c(=O)n2C	nt	2.9	31.3*	16.6
NC(=S)N/N=C/c1ccc(-c2cc(Cl)ccc2Cl)o1	-27.9	54.0*	-8.3	8.6
CCOC(=O)CSC1=C(C#N)C(=O)NC(c2ccc(OC)c(OC)c2)S1 (configuration not stated)	-26.1	-27.6	6.3	nt
CCOC(=O)Cc1csc(SCC(=O)/C(C#N)=C(\C)N)n1	13.6	59.2*	21.6	79.1*
